# Results from publication PMC11062922 (Nature Chemical Biology, 2023).
# Where two headings read alike, the source gives them in different places.
# Tests used:
# Set-up in all cases: species or system human, MV4-11 + K-562 + COLO205 + SK-N-BE2 + OVCAR-8
# ADCK1 = conditions: read-out: apparent Kd, compound concentrations: 100 nM and 1000 nM (sheet 'Samples'), n = 1
# AKT1 = conditions: read-out: apparent Kd, compound concentrations: 100 nM and 1000 nM (sheet 'Samples'), n = 1
# AKT2 = conditions: read-out: apparent Kd, compound concentrations: 100 nM and 1000 nM (sheet 'Samples'), n = 1
# CDC42BPG = conditions: read-out: apparent Kd, compound concentrations: 100 nM and 1000 nM (sheet 'Samples'), n = 1
# CLK1 = conditions: read-out: apparent Kd; compound concentrations: 100 nM and 1000 nM (sheet 'Samples'), CATDS: 3.0057021324399399E-2; n = 1
# CLK4 = conditions: read-out: apparent Kd; compound concentrations: 100 nM and 1000 nM (sheet 'Samples'), CATDS: 3.6459308399585902E-2; n = 1
# CSNK1A1 = conditions: read-out: apparent Kd, compound concentrations: 100 nM and 1000 nM (sheet 'Samples'), n = 1
# CSNK2A1;CSNK2A3 = conditions: read-out: apparent Kd; compound concentrations: 100 nM and 1000 nM (sheet 'Samples'), CATDS: 2.5783405582401799E-2; n = 1
# HSP90AA1 = conditions: read-out: apparent Kd; compound concentrations: 100 nM and 1000 nM (sheet 'Samples'), CATDS: 2.5840975218280202E-2; n = 1
# IARS = conditions: read-out: apparent Kd, compound concentrations: 100 nM and 1000 nM (sheet 'Samples'), n = 1
# ILK = conditions: read-out: apparent Kd; compound concentrations: 100 nM and 1000 nM (sheet 'Samples'), CATDS: 2.4595530906688499E-2; n = 1
# LATS1 = conditions: read-out: apparent Kd; compound concentrations: 100 nM and 1000 nM (sheet 'Samples'), CATDS: 4.0745202540463502E-2; n = 1
# MAPK11 = conditions: read-out: apparent Kd; compound concentrations: 100 nM and 1000 nM (sheet 'Samples'), CATDS: 3.2120600016528701E-2; n = 1
# MAPK14 = conditions: read-out: apparent Kd, compound concentrations: 100 nM and 1000 nM (sheet 'Samples'), n = 1
# MELK = conditions: read-out: apparent Kd; compound concentrations: 100 nM and 1000 nM (sheet 'Samples'), CATDS: 2.8403307321335999E-2; n = 1
# PKN1 = conditions: read-out: apparent Kd; compound concentrations: 100 nM and 1000 nM (sheet 'Samples'), CATDS: 3.7770198987071901E-2; n = 1
# PKN2 = conditions: read-out: apparent Kd; compound concentrations: 100 nM and 1000 nM (sheet 'Samples'), CATDS: 2.64555223020508E-2; n = 1
# PRKACA = conditions: read-out: apparent Kd; compound concentrations: 100 nM and 1000 nM (sheet 'Samples'), CATDS: 4.8150008864783198E-2; n = 1
# PRKACB = conditions: read-out: apparent Kd; compound concentrations: 100 nM and 1000 nM (sheet 'Samples'), CATDS: 3.8489694396370601E-2; n = 1
# PRKCA = conditions: read-out: apparent Kd; compound concentrations: 100 nM and 1000 nM (sheet 'Samples'), CATDS: 2.8417130340745399E-2; n = 1
# PRKCD = conditions: read-out: apparent Kd; compound concentrations: 100 nM and 1000 nM (sheet 'Samples'), CATDS: 2.7001587668499999E-2; n = 1
# PRKG1 = conditions: read-out: apparent Kd; compound concentrations: 100 nM and 1000 nM (sheet 'Samples'), CATDS: 5.7321528324025303E-2; n = 1
# PYGL = conditions: read-out: apparent Kd; compound concentrations: 100 nM and 1000 nM (sheet 'Samples'), CATDS: 2.4948391152713498E-2; n = 1
# RIOK2 = conditions: read-out: apparent Kd; compound concentrations: 100 nM and 1000 nM (sheet 'Samples'), CATDS: 4.2618907121449799E-2; n = 1
# ROCK1 = conditions: read-out: apparent Kd; compound concentrations: 100 nM and 1000 nM (sheet 'Samples'), CATDS: 5.0643849743389702E-2; n = 1
# ROCK2 = conditions: read-out: apparent Kd; compound concentrations: 100 nM and 1000 nM (sheet 'Samples'), CATDS: 5.2344501044754001E-2; n = 1
# RPS6KB1 = conditions: read-out: apparent Kd; compound concentrations: 100 nM and 1000 nM (sheet 'Samples'), CATDS: 2.7290145261830101E-2; n = 1
# SYK = conditions: read-out: apparent Kd; compound concentrations: 100 nM and 1000 nM (sheet 'Samples'), CATDS: 2.51844401612667E-2; n = 1
# T10 = tested on: T1, T10; conditions: read-out: apparent Kd; compound concentrations: 100 nM and 1000 nM (sheet 'Samples'), CATDS: 2.6247989636004901E-2; n = 1
# T1 construct: gene NAT10
# BTK = conditions: read-out: apparent Kd; compound concentrations: 100 nM and 1000 nM (sheet 'Samples'), CATDS: 5.4009737115297697E-2; n = 1
# CSNK1E = conditions: read-out: apparent Kd; compound concentrations: 100 nM and 1000 nM (sheet 'Samples'), CATDS: 3.8720748933532501E-2; n = 1
# CSNK1G3 = conditions: read-out: apparent Kd; compound concentrations: 100 nM and 1000 nM (sheet 'Samples'), CATDS: 4.2624276708998099E-2; n = 1
# OPA1 = conditions: read-out: apparent Kd; compound concentrations: 100 nM and 1000 nM (sheet 'Samples'), CATDS: 4.7870015182345502E-2; n = 1
# PIK3CD = conditions: read-out: apparent Kd; compound concentrations: 100 nM and 1000 nM (sheet 'Samples'), CATDS: 0.15137185396719799; n = 1
# PIM1 = conditions: read-out: apparent Kd; compound concentrations: 100 nM and 1000 nM (sheet 'Samples'), CATDS: 5.1032643222322503E-2; n = 1
# PIM2 = conditions: read-out: apparent Kd; compound concentrations: 100 nM and 1000 nM (sheet 'Samples'), CATDS: 0.19635235530270301; n = 1
# RAB14 = conditions: read-out: apparent Kd; compound concentrations: 100 nM and 1000 nM (sheet 'Samples'), CATDS: 4.5308660485802198E-2; n = 1
# RPS6KA3 = conditions: read-out: apparent Kd; compound concentrations: 100 nM and 1000 nM (sheet 'Samples'), CATDS: 4.2284934101133903E-2; n = 1
# RPS6KA6 = conditions: read-out: apparent Kd; compound concentrations: 100 nM and 1000 nM (sheet 'Samples'), CATDS: 6.3682849838720093E-2; n = 1
# SRC = conditions: read-out: apparent Kd; compound concentrations: 100 nM and 1000 nM (sheet 'Samples'), CATDS: 4.8588200967613397E-2; n = 1
# STK3 = conditions: read-out: apparent Kd; compound concentrations: 100 nM and 1000 nM (sheet 'Samples'), CATDS: 4.1174689810954603E-2; n = 1
# TAOK1 = conditions: read-out: apparent Kd; compound concentrations: 100 nM and 1000 nM (sheet 'Samples'), CATDS: 5.56620194527895E-2; n = 1
smiles,measurement,setting,value
CN(C)CCNS(=O)(=O)c1ccc(-c2ccnc3[nH]ccc23)cc1 [GSK977620A],potency estimated from few doses,ADCK1; CATDS: 9.92203055838001E-2,145 nM
same,potency estimated from few doses,AKT1; CATDS: 2.85422229355832E-2,1480 nM
same,potency estimated from few doses,AKT2; CATDS: 2.77493450407107E-2,1600 nM
same,potency estimated from few doses,CDC42BPG; CATDS: 4.9906722196616002E-2,449 nM
same,potency estimated from few doses,CLK1,1300 nM
same,potency estimated from few doses,CLK4,827 nM
same,potency estimated from few doses,CSNK1A1; CATDS: 2.8495259280969999E-2,1490 nM
same,potency estimated from few doses,CSNK2A1;CSNK2A3,1990 nM
same,potency estimated from few doses,HSP90AA1,1980 nM
same,potency estimated from few doses,IARS; CATDS: 2.4824684596515999E-2,2250 nM
same,potency estimated from few doses,ILK,2330 nM
same,potency estimated from few doses,LATS1,658 nM
same,potency estimated from few doses,MAPK11,1100 nM
same,potency estimated from few doses,MAPK14; CATDS: 2.84299118528781E-2,1500 nM
same,potency estimated from few doses,MELK,1500 nM
same,potency estimated from few doses,PKN1,768 nM
same,potency estimated from few doses,PKN2,1840 nM
same,potency estimated from few doses,PRKACA,479 nM
same,potency estimated from few doses,PRKACB,738 nM
same,potency estimated from few doses,PRKCA,1500 nM
same,potency estimated from few doses,PRKCD,1730 nM
same,potency estimated from few doses,PRKG1,352 nM
same,potency estimated from few doses,PYGL,2220 nM
same,potency estimated from few doses,RIOK2,602 nM
same,potency estimated from few doses,ROCK1,437 nM
same,potency estimated from few doses,ROCK2,412 nM
same,potency estimated from few doses,RPS6KB1,1680 nM
same,potency estimated from few doses,SYK,2150 nM
same,potency estimated from few doses,T10,1890 nM
COc1cccc(C2=C(c3cn(C)c4ccc(Cl)cc34)C(=O)NC2=O)c1 [RO3300230-000],potency estimated from few doses,ADCK1; CATDS: 4.1233669692049897E-2,1860 nM
same,potency estimated from few doses,AKT1; CATDS: 4.32167355318668E-2,1650 nM
same,potency estimated from few doses,AKT2; CATDS: 4.9283792774051899E-2,1210 nM
same,potency estimated from few doses,BTK,993 nM
same,potency estimated from few doses,CDC42BPG; CATDS: 4.9090451053861402E-2,1220 nM
same,potency estimated from few doses,CSNK1A1; CATDS: 4.23666657347909E-2,1730 nM
same,potency estimated from few doses,CSNK1E,2230 nM
same,potency estimated from few doses,CSNK1G3,1710 nM
same,potency estimated from few doses,IARS; CATDS: 4.0140361212157798E-2,2010 nM
same,potency estimated from few doses,MAPK14; CATDS: 5.21130062125853E-2,1070 nM
same,potency estimated from few doses,OPA1,1290 nM
same,potency estimated from few doses,PIK3CD,189 nM
same,potency estimated from few doses,PIM1,1120 nM
same,potency estimated from few doses,PIM2,133 nM
same,potency estimated from few doses,RAB14,1460 nM
same,potency estimated from few doses,RPS6KA3,1740 nM
same,potency estimated from few doses,RPS6KA6,723 nM
same,potency estimated from few doses,SRC,1250 nM
same,potency estimated from few doses,STK3,1870 nM
same,potency estimated from few doses,TAOK1,935 nM
